# Assay results published in the supplement of paper PMC8728848.
# Shown is part of a subset that was picked to be rich in the strongest signals.
# B1: HHL-2 (Homo sapiens), P07307 (protein)
# chain: MAKDFQDIQQLSSEENDHPFHQGEGPGTRRLNPRRGNPFLKGPPPAQPLAQRLCSMVCFSLLALSFNILLLVVICVTGSQSEGHRGAQLQAELRSLKEAFSNFSSSTLTEVQAISTHGGSVGDKITSLGAKLEKQQQDLKADHDALLFHLKHFPVDLRFVACQMELLHSNGSQRTCCPVNWVEHQGSCYWFSHSGKAWAEAEKYCQLENAHLVVINSWEEQKFIVQHTNPFNTWIGLTDSDGSWKWVDGTDYRHNYKNWAVTQPDNWHGHELGGSEDCVEVQPDGRWNDDFCLQVYRWVCEKRRNATGEVA
# How the values were obtained:
# Assay in all cases: glycan array binding signal (z-score within array); higher = stronger binding
# Settings in all cases: glycan notation: IUPAC condensed, linker removed
# [1] = biological target: Fuc(a1-2)Gal(b1-3)GlcNAc(b1-2)Man(a1-3)[Fuc(a1-2)Gal(b1-3)GlcNAc(b1-2)Man(a1-6)]Man(b1-4)GlcNAc(b1-4)GlcNAc
# How it was run: (§1)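 Columns mapping to the same glycan were averaged after glycan names were converted to IUPAC-condensed notation. The data come from 3228 arrays in the Consortium for Functional Glycomics database, limited to those with an available protein sequence. Binding is reported as a within-array Z-score averaged across arrays of one protein sequence and across linkers.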
# [2] = biological target: Fuc(a1-2)Gal(b1-4)[Fuc(a1-3)]GlcNAc(b1-2)Man(a1-3)[Fuc(a1-2)Gal(b1-4)[Fuc(a1-3)]GlcNAc(b1-2)Man(a1-6)]Man(b1-4)GlcNAc(b1-4)GlcNAc
# How it was run: as §1
# [3] = biological target: Fuc(a1-2)[GalNAc(a1-3)]Gal(b1-4)GlcNAc
# How it was run: as §1
# [4] = biological target: Fuc(a1-3)[Gal(b1-4)]GlcNAc(b1-4)Gal(b1-4)[Fuc(a1-3)]GlcNAc
# How it was run: as §1
# [5] = biological target: Fuc(a1-3)[Gal3S(b1-4)]Glc6S
# How it was run: as §1
# [6] = biological target: Fuc(a1-3)[GalNAc(b1-4)]GlcNAc
# How it was run: as §1
# [7] = biological target: Fuc(a1-3)[Neu5Ac(a2-3)]Gal(b1-4)GlcNAc(b1-3)GalNAc
# How it was run: as §1
# [8] = biological target: Gal(b1-3)GalNAc(a1-3)[Fuc(a1-2)]Gal(b1-4)GlcNAc
# How it was run: as §1
# [9] = biological target: Gal(b1-3)[Fuc(a1-4)]GlcNAc(b1-2)Man(a1-3)[Gal(b1-3)[Fuc(a1-4)]GlcNAc(b1-2)Man(a1-6)]Man(b1-4)GlcNAc(b1-4)GlcNAc
# How it was run: as §1
# Gal(b1-4)Glc6S = biological target: Gal(b1-4)Glc6S
# How it was run: as §1
# [10] = biological target: Gal(b1-4)GlcNAc(b1-3)Gal(b1-3)GlcNAc
# How it was run: as §1
# [11] = biological target: Gal(b1-4)GlcNAc(b1-3)Gal(b1-4)GlcNAc
# How it was run: as §1
# [12] = biological target: Gal(b1-4)GlcNAc(b1-3)[GlcNAc(b1-6)]Gal(b1-4)GlcNAc
# How it was run: as §1
# Gal6S(b1-4)GlcNAc6S = biological target: Gal6S(b1-4)GlcNAc6S
# How it was run: as §1
# [13] = biological target: GalNAc(b1-4)GlcNAc(b1-2)Man(a1-3)[GalNAc(b1-4)GlcNAc(b1-2)Man(a1-6)]Man(b1-4)GlcNAc(b1-4)GlcNAc
# How it was run: as §1
# GlcA(b1-3)GlcNAc = biological target: GlcA(b1-3)GlcNAc
# How it was run: as §1
# [14] = biological target: GlcNAc(b1-2)Man(a1-3)[GlcNAc(b1-2)Man(a1-6)]Man(b1-4)GlcNAc(b1-4)GlcNAc
# How it was run: as §1
# [15] = biological target: GlcNAc(b1-4)GlcNAc(b1-4)GlcNAc
# How it was run: as §1
# GlcNAc(b1-6)GalNAc = biological target: GlcNAc(b1-6)GalNAc
# How it was run: as §1
# Man(a1-2)Man(a1-3)Man = biological target: Man(a1-2)Man(a1-3)Man
# How it was run: as §1
# [16] = biological target: Neu5Ac(a2-3)Gal(b1-4)GlcNAc(b1-2)Man(a1-3)[GlcNAc(b1-2)Man(b1-4)GlcNAc(b1-2)Man(a1-6)]Man(b1-4)GlcNAc(b1-4)GlcNAc
# How it was run: as §1
# [17] = biological target: Neu5Ac(a2-3)Gal(b1-4)GlcNAc(b1-3)Gal(b1-3)GlcNAc
# How it was run: as §1
# [18] = biological target: Neu5Ac(a2-3)Gal(b1-4)GlcNAc6S
# How it was run: as §1
# [19] = biological target: Neu5Ac(a2-3)Gal(b1-4)[Fuc(a1-3)]GlcNAc6S
# How it was run: as §1
# [20] = biological target: Neu5Ac(a2-3)[Neu5Ac(a2-6)]GalNAc
# How it was run: as §1
# [21] = biological target: Neu5Ac(a2-6)Gal(b1-4)GlcNAc(b1-2)Man(a1-3)[Gal(b1-4)GlcNAc(b1-2)Man(a1-6)]Man(b1-4)GlcNAc(b1-4)GlcNAc
# How it was run: as §1
# [22] = biological target: Neu5Ac(a2-6)Gal(b1-4)GlcNAc(b1-3)Gal(b1-4)GlcNAc
# How it was run: as §1
# [23] = biological target: Neu5Ac(a2-6)Gal(b1-4)GlcNAc6S
# How it was run: as §1
# [24] = biological target: Neu5Ac(a2-8)Neu5Ac(a2-8)Neu5Ac(a2-3)Gal(b1-4)Glc
# How it was run: as §1
# [25] = biological target: Neu5Ac(a2-8)Neu5Ac(a2-8)Neu5Ac(a2-8)Neu5Ac(a2-3)[GalNAc(b1-4)]Gal(b1-4)Glc
# How it was run: as §1
# Neu5Ac(b2-6)GalNAc = biological target: Neu5Ac(b2-6)GalNAc
# How it was run: as §1
binder,measurement,setting,value
B1,glycan array binding signal (z-score),[1],-0.497
same,glycan array binding signal (z-score),[2],2.08
same,glycan array binding signal (z-score),[3],-0.68
same,glycan array binding signal (z-score),[4],-0.334
same,glycan array binding signal (z-score),[5],-0.68
same,glycan array binding signal (z-score),[6],-0.451
same,glycan array binding signal (z-score),[7],6.72
same,glycan array binding signal (z-score),[8],-0.536
same,glycan array binding signal (z-score),[9],0.043
same,glycan array binding signal (z-score),Gal(b1-4)Glc6S,-0.52
same,glycan array binding signal (z-score),[10],-0.728
same,glycan array binding signal (z-score),[11],-0.474
same,glycan array binding signal (z-score),[12],-0.539
same,glycan array binding signal (z-score),Gal6S(b1-4)GlcNAc6S,3.54
same,glycan array binding signal (z-score),[13],3.17
same,glycan array binding signal (z-score),GlcA(b1-3)GlcNAc,-0.012
same,glycan array binding signal (z-score),[14],-0.677
same,glycan array binding signal (z-score),[15],2.8
same,glycan array binding signal (z-score),GlcNAc(b1-6)GalNAc,-0.738
same,glycan array binding signal (z-score),Man(a1-2)Man(a1-3)Man,-0.028
same,glycan array binding signal (z-score),[16],2.39
same,glycan array binding signal (z-score),[17],3.56
same,glycan array binding signal (z-score),[18],-0.075
same,glycan array binding signal (z-score),[19],0.012
same,glycan array binding signal (z-score),[20],-0.847
same,glycan array binding signal (z-score),[21],0.34
same,glycan array binding signal (z-score),[22],-0.539
same,glycan array binding signal (z-score),[23],2.18
same,glycan array binding signal (z-score),[24],3.59
same,glycan array binding signal (z-score),[25],0.721
same,glycan array binding signal (z-score),Neu5Ac(b2-6)GalNAc,-0.379
